Screens from PubChem BioAssay.
PrPC TRFRET: reduces human prion protein on the cell surface; hit rate 0.43% among 370,000; cell surface PrPC, TR-FRET read-out; inhibition, % at 13.8 µM; P04156; in the data active = inhibition above about 24%
Sa ugtP lethal: growth inhibition of S. aureus ugtP deletion strain; S. aureus RN4220 ugtP deletion, OD600 growth, 16 h; hit rate 0.54% among 330,000; growth inhibition, % (concentration not given with the values); AID 1259309; in the data active = growth inhibition above about 68%
PfHsp40 yeast: compounds rescuing yeast from Plasmodium falciparum HSP40 toxicity; hit rate 0.68% among 340,000; AID 504582; growth rescue, % at 12.5 µM; S. cerevisiae expressing PfHsp40, growth rescue, ATP luminescence; in the data active = growth rescue above about 28%, passing the limit was not always enough; inconclusive = no clear call, values can overlap the other calls;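 also: yeast W303a lacking pdr1 and pdr3 grown in galactose medium; growth measured after three days at 30 °C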
VHR inh abs: blocks human VHR1 dual specificity phosphatase | P51452 | recombinant VHR phosphatase, pNPP absorbance | inhibition, % at 13.3 µM | hit rate 0.52% among 290,000 | AID 1654; in the data active = inhibition above about 50%
Target sequence (P51452 whole entry, looked up): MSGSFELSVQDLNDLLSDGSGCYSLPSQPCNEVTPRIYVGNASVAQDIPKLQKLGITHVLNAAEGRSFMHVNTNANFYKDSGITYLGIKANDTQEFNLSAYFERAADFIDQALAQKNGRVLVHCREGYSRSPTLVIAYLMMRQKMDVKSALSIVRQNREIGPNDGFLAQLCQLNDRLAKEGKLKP
RN4220 kill: S. aureus RN4220 growth inhibition; OD600, 16 h; inhibition, % (test concentration not listed); hit rate 0.33% among 330,000; in the data active = inhibition above about 85%
Hits are given with their value. A selection: hits, their analogues and other compounds. The true share with any hit is near 1.8%.

`O=S(=O)(N=C(Sc1ccc(Cl)cc1)c1ccccc1)c1ccccc1` gave Sa ugtP lethal 92 and RN4220 kill inactive.
Screening Cc1ccc(S(=O)(=O)Nc2ccc3cc([N+](=O)[O-])ccc3c2[N+](=O)[O-])cc1 returned PrPC TRFRET inactive, Sa ugtP lethal inactive, PfHsp40 yeast 352 and RN4220 kill inactive.
CON=C(c1nonc1N)N1CCN(c2ccc(Cl)cc2[N+](=O)[O-])CC1 was read as Sa ugtP lethal inactive and RN4220 kill inactive.
For NC(=O)c1sc2nc3c(c(-c4ccco4)c2c1N)CCCC3 the results were PrPC TRFRET inactive, Sa ugtP lethal inactive, PfHsp40 yeast inactive, VHR inh abs inactive and RN4220 kill inactive.
`CCCn1c2c(c(=N)c3c1CCC3)CCC2` gave PrPC TRFRET inactive, Sa ugtP lethal inactive, PfHsp40 yeast inactive, VHR inh abs inactive and RN4220 kill inactive.
Screening COc1ccccc1-c1c(-c2ccc(OCC(=O)NN)cc2O)n[nH]c1C(F)(F)F returned PrPC TRFRET inactive, Sa ugtP lethal inactive, PfHsp40 yeast inactive, VHR inh abs inactive and RN4220 kill inactive.
For O=C(Cn1cnc([N+](=O)[O-])n1)NN=Cc1cc(Cl)ccc1O the results were Sa ugtP lethal inactive and RN4220 kill inactive.
Screening CC=C(C)C(=O)Nc1cccc(C2=NOC3(C2)CC(C(N)=O)N(C(=O)COc2ccc(Cl)cc2)C3)c1 (centres undefined) returned Sa ugtP lethal inactive and RN4220 kill inactive.
Cc1cc([N+](=O)[O-])nn1Cc1ccc(C(=O)NN=Cc2ccc(O)cc2O)cc1 was read as Sa ugtP lethal inactive and RN4220 kill inactive.
Screening CCC1CCCCN1CCCNC(=O)c1ccc(N2CCCC2=O)cc1 (centres undefined) returned PrPC TRFRET inactive, Sa ugtP lethal inactive, PfHsp40 yeast inactive, VHR inh abs 55.6 and RN4220 kill inactive.
Cc1cc(C)c(C(=O)NNC(=O)c2cccnc2)c(C)c1 was read as PrPC TRFRET inactive, Sa ugtP lethal inactive, PfHsp40 yeast inactive, VHR inh abs 56 and RN4220 kill inactive.
For COc1cc(OC)c(-c2c3cc(O)c(=O)cc-3oc3cc(O)c(O)cc23)cc1OC the results were PrPC TRFRET inactive, Sa ugtP lethal inactive, PfHsp40 yeast 228, VHR inh abs inactive and RN4220 kill inactive.
`O=C1/C(=C\c2cc([N+](=O)[O-])ccc2O)SC(=S)N1Cc1ccc(Cl)cc1` gave PrPC TRFRET inactive, Sa ugtP lethal inactive, PfHsp40 yeast inactive, VHR inh abs inactive and RN4220 kill 88.
COc1ccc(C=NNC(=O)c2cccc(C(=O)NN=Cc3ccc(OC)cc3)n2)cc1 was read as Sa ugtP lethal inactive and RN4220 kill inactive.
`CCOc1ccc(S(=O)(=O)N2CCN(c3ccccn3)CC2)cc1` gave PrPC TRFRET inactive, Sa ugtP lethal inactive, PfHsp40 yeast inactive, VHR inh abs 55.7 and RN4220 kill inactive.
Cc1ccc(S(=O)(=O)Nc2ccc3ccccc3c2[N+](=O)[O-])cc1 was read as PrPC TRFRET inactive, Sa ugtP lethal inactive, PfHsp40 yeast 408 and RN4220 kill inactive.
For CC1CC1C(=O)N1CCN(S(=O)(=O)c2cc(C(F)(F)F)cc(C(F)(F)F)c2)CC1 (centres undefined) the results were PrPC TRFRET inactive, Sa ugtP lethal 96.1, PfHsp40 yeast inactive and RN4220 kill 86.5.
`NC(=O)CCN(C(=O)c1cccc(S(=O)(=O)N2CCc3ccccc32)c1)c1ccccc1` gave PrPC TRFRET inactive, Sa ugtP lethal inactive, PfHsp40 yeast 46.6 and RN4220 kill inactive.
For CCC1CCCCN1S(=O)(=O)c1ccc([N+](=O)[O-])cc1 (centres undefined) the results were PrPC TRFRET inactive, Sa ugtP lethal inactive, PfHsp40 yeast inactive, VHR inh abs 51 and RN4220 kill inactive.
`COc1ccc2c(c1)C(=O)N1C3c4cc(Br)ccc4OCC3C(c3ccccc3)[C@]1(C)C(=O)N2` (some centres undefined) gave Sa ugtP lethal inactive and RN4220 kill inactive.
CCC(=O)c1c(O)n(C2CCCCCC2)c(=O)[nH]c1=O was read as PrPC TRFRET inactive, Sa ugtP lethal inactive, PfHsp40 yeast 80.7, VHR inh abs inactive and RN4220 kill inactive.
`NC1CCN(c2c(F)cc3c(=O)c(C(=O)O)cn(C4CC4)c3c2Cl)C1` (centres undefined) gave PrPC TRFRET inactive, Sa ugtP lethal 100, PfHsp40 yeast inactive, VHR inh abs inactive and RN4220 kill 100.
Screening Cc1ccc(-n2[nH]c(C)c(C=Nc3ccccn3)c2=O)cc1 returned Sa ugtP lethal inactive and RN4220 kill inactive.
Screening COc1ccc(C=NNC(=O)c2ccccc2O)cc1CN1CCOCC1 returned Sa ugtP lethal inactive and RN4220 kill inactive.
For O=C(CNC(=O)c1ccccc1O)NN=Cc1cc(Br)ccc1OC(=O)C=Cc1ccco1 the results were Sa ugtP lethal inactive and RN4220 kill inactive.
For CCCn1c(=O)c(C(=O)Nc2cccc(C)c2)c(O)c2ccccc21 the results were PrPC TRFRET inactive, Sa ugtP lethal 84.2, PfHsp40 yeast inactive, VHR inh abs inactive and RN4220 kill inactive.
For COc1ccc(C=O)cc1OS(=O)(=O)c1ccc(NC(C)=O)cc1 the results were PrPC TRFRET inactive, Sa ugtP lethal inactive, PfHsp40 yeast 41.6, VHR inh abs inactive and RN4220 kill inactive.
O=C(NC1CC1)c1sc2ccccc2c1Cl was read as PrPC TRFRET inactive, Sa ugtP lethal inactive, PfHsp40 yeast inactive, VHR inh abs inactive and RN4220 kill inactive.
Screening CC(C)(C)C(=O)OCc1nc(-c2ccc(Cl)cc2)cs1 returned PrPC TRFRET inactive, Sa ugtP lethal 91.7, PfHsp40 yeast inactive, VHR inh abs inactive and RN4220 kill inactive.
`CCn1c(=O)c(C(=O)NNC(=O)c2ccccc2)c(O)c2ccccc21` gave PrPC TRFRET inactive, Sa ugtP lethal inactive, PfHsp40 yeast 167.6, VHR inh abs inactive and RN4220 kill inactive.
`NC(c1csc(Nc2ccc(C(=O)NCCO)cc2)n1)C1CCCCC1` (centres undefined) gave PrPC TRFRET inactive.
For CCCCNc1c(-c2ccc(SC3CCCCC3)c(OC)c2)nc2ccc(C)cn12 the results were PrPC TRFRET inactive and PfHsp40 yeast 174.
COc1cc(CN(C)C(=O)C2CCN(S(=O)(=O)c3cccs3)CC2)ccc1OC(F)F was read as PrPC TRFRET inactive, Sa ugtP lethal inactive, PfHsp40 yeast inactive and RN4220 kill inactive.
Screening Cc1cc(Cl)ccc1OC(C)C(=O)Nc1ccc(S(=O)(=O)N2CCOCC2)cc1 (centres undefined) returned PrPC TRFRET inactive, Sa ugtP lethal inactive, PfHsp40 yeast inactive, VHR inh abs inactive and RN4220 kill inactive.
